Test results from ChEMBL document CHEMBL4513151, “CO-ADD screening of Institut Català d'Investigació Química (Spain) compounds”.
“And” between values parts separate entries of the source, which are not always exact repeats. Identical values can stand only once. Measured potencies and affinities stand elsewhere.

Columns and labels:
[1] = system: Staphylococcus aureus; details: Concentration 32 ug.mL-1, ASSAY_TEST Inhibition of Bacterial Growth, detection method Absorption (OD600), MEDIA CAMHB, plate type 384well, NBS, CORNING #3640, time 18 hr
[2] = system: Escherichia coli; details: Concentration 32 ug.mL-1, ASSAY_TEST Inhibition of Bacterial Growth, detection method Absorption (OD600), MEDIA CAMHB, plate type 384well, NBS, CORNING #3640, time 18 hr

SMILES | Inhibition [1] [%] | Inhibition [2] [%] | Inhibition ([1]; 32 ug/mL) | Inhibition ([2]; 32 ug/mL)
C=C1CC(C(=O)OC)(C(=O)OC)C[C@@H]1[C@@H](NS(=O)(=O)c1ccc(C)cc1)c1ccccc1 | 21 | -0.02 | – | –
C=C1CC2(COC(C)(C)OC2)C[C@@H]1[C@@H](Nc1ccc(Br)cc1)c1ccccc1 | 25.91 | 2.09 | – | –
C[C@]12CC[C@@](c3ccc4ccccc4c3)(O1)[C@H]1C=C[C@H](OC(=O)c3ccccc3)[C@H]12 | 16.21 | -2.58 | – | –
C=C1CC(COCc2ccc(OC)cc2)(COCc2ccc(OC)cc2)C[C@@H]1[C@@H](Nc1ccc(Br)cc1)c1ccccc1 | -1.38 | -13.28 | – | –
C[C@]12CC[C@@](C3CCCC3)(O1)[C@H]1C=C[C@H](OC(=O)c3ccccc3)[C@H]12 | 23.21 | 7.38 | – | –
C[C@]12CC[C@@](C3CC3)(O1)[C@H]1C=C[C@H](OC(=O)c3ccccc3)[C@H]12 | – | – | 14.3% and 9.5% | -1.08% and -3.45%
C=C1CC(C(=O)OC)(C(=O)OC)C[C@@H]1[C@H](c1ccccc1)n1ccc2ccc(Cl)cc21 | 17.85 | 1.22 | – | –
C[C@]12CC[C@@](C)(O1)[C@H]1C=C[C@H](OC(=O)c3ccccc3)[C@H]12 | 17.97 | 0.47 | – | –
C[C@]12CC[C@@](c3ccc(C(F)(F)F)cc3)(O1)[C@H]1C=C[C@H](OC(=O)c3ccccc3)[C@H]12 | – | – | 20.36% and 17.47% | 2.03% and 5%
C=C1CC(COC)(COC)C[C@@H]1[C@@H](Nc1ccc(Br)cc1)c1ccccc1 | 4.73 | -1.74 | – | –
C[C@@H]1CC(=O)C=C2C(=O)[C@@H]3[C@@H](C3(C)C)[C@]21C | 24.26 | 3.69 | – | –
C[C@]12CC[C@@H](O1)[C@H]1C=C[C@H](OC(=O)c3ccccc3)[C@H]12 | 21.38 | 2.42 | – | –
C[C@]12CC[C@@](c3ccccc3)(O1)[C@H]1C=C[C@H](OC(=O)c3ccccc3)[C@H]12 | – | – | 15.6% and 15.32% | -5.43% and -1.36%
C=C1CC(C(=O)OC)(C(=O)OC)C[C@@H]1[C@H](c1ccccc1)n1ccc2ccccc21 | 19.16 | 2.95 | – | –
